Screens: PubChem, National Center for Advancing Translational Sciences (NCATS)
KAT2A inh = inhibitors of human GCN5L2 histone acetyltransferase. GCN5L2 HAT assay, ThioGlo1 CoA-SH fluorescence. AID 504327. 0.21% of 390,000 active. Q92830. Potency, µM (doses to about 58.9 µM), for the others: top-dose activity change, negative = inhibition, hits mostly inhibitors; further: on the % scale 0 is the no-effect control and ±100 the full control effect
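Preincubate 20nM GCN5L2 with compound 15 min, RT → add 50uM ThioGlo1 + 75uM H3(1-25) + 70uM acetyl-CoA → read fluorescence 0 and 20 min. Primary qHTS; fluorescent artifacts likely.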
VDR inhibitor = vitamin D3 receptor (human) inhibition. VDR-SRC2-3 peptide fluorescence polarization, 2 h. Potency, µM, inactives show max response, negative = inhibition, hits mostly inhibitors. 0.93% of 400,000 active. AID 504847; further: on the % scale 0 is the no-effect control and ±100 the full control effect
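Measured by FP: displacement of SRC2-3 coactivator peptide from VDR by library compounds, following a two-hour ambient incubation.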
PTAP TSG101 blk = blocks PTAP/TSG101 interaction to inhibit HIV-1 budding; Q99816; Fluorescence polarization, FITC-PTAP peptide / Tsg101 binding; Potency, µM (top dose mostly 115 µM), for the others: at the highest dose activity change, negative = inhibition, most hits filed as inhibitors; 340,000 tested, under 10 active; AID 493005; active means well fitted inhibition curve with a large enough effect in the main read-out, with a control signal flat, not every such curve was filed as active; inconclusive means small, poorly fitted or top-dose-only effect, or effect the other way, or a change in a side signal; inactive means no such curve, though single readings can be large or run the other way; further: % of control where 0% means no effect
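Fluorescence polarization binding of Tsg101 binding domain (10 uM final) to FITC-labeled PTAP peptide (50 nM final) in HEPES pH 7.5 buffer with NaCl, Tween 20, EDTA, TCEP. Compounds added before peptide; binding 20 min at RT.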
PLK1 PBD block = PLK1 (human) polo-box domain binding inhibition; 2.8% of 360,000 active; AID 720504; Potency, µM, for the others: max response, negative = inhibition, actives largely listed as inhibitors; Plk1 PBD binding of FITC phosphopeptide, fluorescence polarization; P53350; further: series mostly up to about 57 µM; on the % scale 0 is the no-effect control and ±100 the full control effect; nearly all actives have a fitted effect of over 65% in size
USP1-UAF1 inh = blocks the human USP1/UAF1 deubiquitinase complex. O94782. recombinant USP1/UAF1, Ub-Rhodamine cleavage fluorescence. Potency, µM (top dose mostly 57.1 µM), for the others: at the highest dose activity change, negative = inhibition, actives largely listed as inhibitors. 0.23% of 390,000 active; further: on the % scale 0 is the no-effect control and ±100 the full control effect; nearly all actives have a fitted effect of over 60% in size
Target sequence (O94782 whole entry, looked up): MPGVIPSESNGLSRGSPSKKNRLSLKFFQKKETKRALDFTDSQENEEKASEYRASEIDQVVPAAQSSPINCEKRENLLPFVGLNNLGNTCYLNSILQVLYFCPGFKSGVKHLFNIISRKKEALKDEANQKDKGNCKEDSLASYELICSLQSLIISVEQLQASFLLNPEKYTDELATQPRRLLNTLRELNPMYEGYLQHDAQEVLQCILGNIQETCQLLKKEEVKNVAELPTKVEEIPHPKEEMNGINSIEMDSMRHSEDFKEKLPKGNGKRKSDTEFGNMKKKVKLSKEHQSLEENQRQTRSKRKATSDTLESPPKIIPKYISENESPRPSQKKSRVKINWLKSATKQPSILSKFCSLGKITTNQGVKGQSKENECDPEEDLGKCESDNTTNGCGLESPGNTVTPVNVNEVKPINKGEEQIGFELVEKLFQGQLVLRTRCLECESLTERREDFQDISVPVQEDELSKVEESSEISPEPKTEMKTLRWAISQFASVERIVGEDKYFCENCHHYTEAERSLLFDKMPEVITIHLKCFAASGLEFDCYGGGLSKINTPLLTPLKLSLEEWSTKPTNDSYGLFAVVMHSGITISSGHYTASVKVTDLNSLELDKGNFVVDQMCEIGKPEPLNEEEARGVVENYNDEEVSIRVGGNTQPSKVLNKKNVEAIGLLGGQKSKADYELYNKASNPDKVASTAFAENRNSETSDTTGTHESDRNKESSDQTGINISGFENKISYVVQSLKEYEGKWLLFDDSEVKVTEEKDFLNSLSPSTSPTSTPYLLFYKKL
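USP1/UAF1 complex at 1 nM was preincubated with compound for 15 min at room temperature, then Ub-Rho substrate (150nM final) was added. Fluorescence (480/540 nm) was read kinetically, 6 reads every 60 seconds.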
* marks the source's active call; other numbers are inactive results; ? = inconclusive; . = not tested or not shown. This is a sample that favours compounds with a hit; in the whole collection about 3% have one here. Unless noted, the call rests on the fitted dose curve; in most records, active means well fitted curve in the direction sought with a large enough effect; inconclusive means small, poorly fitted or top-dose-only effect, or another doubt; inactive means no such curve, though single readings can be large; an effect the other way counts as inactive or inconclusive. Potency means the concentration at half of the fitted maximal effect.

SMILES	KAT2A inh	VDR inhibitor	PTAP TSG101 blk	PLK1 PBD block	USP1-UAF1 inh
Cc1ccc(NS(=O)(=O)c2cc(-c3cnc(C4CC4)o3)ccc2C)cc1Cl	9.6%	-0.2%	.	.	-9.1%
O=C1CN(C(=O)Nc2ccccc2Cl)C(c2ccccc2)c2c(sc3c2CCCC3)N1 (stereo unspecified)	-6.6%	6.3%	.	.	-10.7%
O=C(Nc1nccs1)C1CCN(S(=O)(=O)c2cccnc2)CC1	-3.4%	-0.7%	-1.8%	1.7%	-27.1%
CCN(CC)S(=O)(=O)c1ccc(NN)nc1	-2.2%	?	0.1%	23.8µM*	-19.1%
S=C(Nc1cccc(Cl)c1Cl)Nn1cnnc1	16.5%	79.4µM*	-2.1%	16.8µM*	-5.7%
COc1ccc(S(=O)(=O)N2C[C@H]3CON(C)[C@H]3C[C@H]2c2ccc(-c3cc4ccccc4o3)cc2)cc1	.	.	.	-13.4%	-8.4%
CC(/C=C1\SC(=S)N(CCCC(=O)Nc2ccc(C(=O)O)cc2)C1=O)=C\c1ccccc1	-24.9%	-22.4%	0.0%	?	-26.0%
Cc1cc(C)c(Nc2nc3ccccc3n3c(C)nnc23)c(C)c1	-1.5%	5.6%	.	.	-11.9%
Cc1ccc(SCC(=O)NCCc2ccc(F)cc2)cc1	-5.4%	11.9%	-3.6%	-8.9%	-20.2%
O=[N+]([O-])c1ccc(O)c(-c2nn[nH]n2)c1	-14.6%	-22.9%	-4.2%	3.36µM*	-5.1%
c1cncc(-c2nnc(-c3cccnc3)nn2)c1	-9.1%	-50.0%	-0.9%	6.7µM*	-19.9%
CCN(CCO)c1ccc(NC(=S)Nc2cccc(S(=O)(=O)N(C)C)c2)cc1	-3.4%	?	0.3%	26.7µM*	-26.2%
CC(=O)Nc1ccc(NC(=O)Cn2c(CC(=O)N3CCCC3)nc3ccccc32)cc1	-4.2%	-18.7%	-7.2%	29.9µM*	-6.0%
Brc1cccc(OCCSc2ncccn2)c1	0.0%	-21.0%	-1.5%	13.4µM*	-4.1%
CCCCCCCCCCCCCCOc1ccc(C(=O)O)o1	7.08µM*	11.2µM*	.	.	.
CCc1cccc(NC(=O)C(Cc2ccccc2)n2cccc2)c1 (stereo unspecified)	-12.0%	7.2%	.	.	-17.3%
COc1ccc(-c2cccc(C3C4C=CCCC4(C)C(=O)N3Cc3ccccc3)c2)cc1 (stereo unspecified)	.	-20.7%	.	.	.
COc1cc(CNC(=O)c2cnc(SC)nc2-c2ccccc2)cc(OC)c1OC	-2.4%	6.7%	.	.	-3.2%
Cc1ccc(C(=O)Nc2ccc(N3CCN(C(=O)c4cccs4)CC3)cc2)c(Cl)c1	-2.9%	3.9%	1.6%	-0.2%	-10.9%
O=C(/C=C/c1ccc(OCCCF)cc1)NCc1ccc(Cl)cc1	3.55µM*	10.5%	1.6%	4.4%	-12.0%
C[N+]1(C)CCC(=C2c3ccccc3CC(=O)c3sccc32)CC1	1.9%	-20.5%	-3.2%	37.7µM*	28.2µM*
Cn1c(SCC(=O)NC2CC2)nnc1-c1ccccc1	-10.7%	-5.1%	-2.7%	-5.7%	-21.5%
NC(=O)c1cc2ccccc2o/c1=N/NC(=O)c1cccs1	-17.6%	2.5%	-8.1%	3.2%	-25.5%
C[C@H](NC(=O)C1CC(=O)N(c2ccc3c(c2)OCO3)C1)C(=O)NC1CCCC1 (stereo partly specified)	-5.2%	?	0.0%	26.7µM*	-20.3%
Cc1ccc(-c2nc3ccc(Cl)cn3c2Nc2ccc3c(c2)OCCO3)s1	-2.8%	-9.7%	.	.	-14.0%
SMILES	KAT2A inh	VDR inhibitor	PTAP TSG101 blk	PLK1 PBD block	USP1-UAF1 inh
COc1ccc(-c2cc(C(=O)N3CCc4ccccc4C3)no2)cc1	-14.8%	-16.3%	-4.0%	-12.5%	-12.1%
CCCCCCCC1=CC2=C(Cl)C(=O)C(C)(OC(C)=O)C(=O)C2=CN1C (stereo unspecified)	.	70.8µM*	.	.	.
FC(F)(F)c1ccc2c(c1)N1CCCC1CN2 (stereo unspecified)	-2.2%	13.9%	1.9%	26.7µM*	-18.2%
COc1ccc(OCC(=O)Nc2ccc3c(c2)nc(CCN2CCN(C)CC2)n3C)cc1	-5.4%	?	0.1%	23.8µM*	-24.1%
Nc1ccccc1SCc1csc(-c2ccc(Cl)cc2)n1	3.2%	?	-3.3%	9.47µM*	?
CCCCCCCCCC(=O)O	-2.8%	-13.1%	-6.0%	-8.2%	11.1%
CSc1n[nH]c2nc3c(c(=O)n12)C1(CCCC1)Cc1ccccc1-3	-1.8%	-3.2%	2.4%	?	-1.9%
Cc1cc(NS(=O)(=O)c2ccc(NC(=O)c3cc(-c4ccccc4Cl)nc4ccccc34)cc2)no1	-4.7%	6.9%	-0.4%	67µM*	-26.0%
O=C(CSc1ccccn1)N1CCCC(Nc2ccccc2)C1 (stereo unspecified)	-8.0%	-1.4%	-6.1%	?	-25.5%
CCCn1cc(S(=O)(=O)c2ccccc2)c(=O)c2cc(F)c(N3CCCCCC3)cc21	-11.8%	-4.2%	.	.	-6.8%
N/C(Cc1cccc2ccccc12)=N\OC(=O)c1ccc2c(c1)OCO2	-0.4%	?	-0.1%	23.8µM*	?
CCC(=O)Nc1ccccc1-c1nc2ccccc2n(CC(=O)Nc2ccccc2OC)c1=O	-1.1%	4.8%	.	.	-0.1%
COc1ccc(Cn2c(C)nc3c(c2=O)c2nc4ccccc4nc2n3Cc2ccco2)cc1	.	?	-0.4%	7.52µM*	?
C1=C(CCNc2nnnn2-c2ccccc2)CCCC1	0.3%	?	-1.4%	21.2µM*	-4.1%
C=CCN(c1ccc(C(=O)Nc2cccc(C)c2)cc1)S(C)(=O)=O	-0.6%	-4.3%	4.6%	-16.8%	-14.8%
Cc1ccc(NC(=O)CSCc2ccco2)cc1	-2.3%	-5.3%	-0.8%	-13.8%	-12.9%
CCOc1ccc(NC(=O)CN2CCc3cc4c(cc3C2)OCCCO4)cc1OCC	-3.4%	-24.8%	1.6%	29.9µM*	-14.5%
O=C(CCCC(=O)NCc1ccc(F)cc1)NCc1ccc(F)cc1	-9.3%	14.3%	-4.3%	23.8µM*	?
COC(=O)c1ccc(OCC2c3cc(OC)c(OC)cc3CCN2C(=O)c2ccc(F)cc2)cc1 (stereo unspecified)	-2.6%	-6.4%	.	.	?
O=C1C2C3C=CC(CO)(O3)C2C(=O)N1c1ccccc1-c1ccccc1 (stereo unspecified)	?	-100.4%	0.4%	7.52µM*	?
O=C(Nc1ccc(F)cc1F)c1cc2c(=O)n3ccccc3nc2s1	3.8%	-5.9%	.	.	-18.4%
O=C(c1ccco1)N1CCC[C@@]2(CCN(c3cccc(-c4ccccc4)c3)C2)C1	-5.7%	28.2µM*	.	.	.
CNc1nc(N/N=C/c2ccc([N+](=O)[O-])cc2)nc(Nc2ccccc2)n1	-11.2%	?	-1.9%	26.7µM*	-16.7%
Cc1nnsc1C(=O)N/N=C/c1c(F)cccc1Cl	2.2%	-16.9%	-1.4%	-1.0%	-19.2%
CC(NC(=O)c1ccc(Cn2cc([N+](=O)[O-])cn2)cc1)c1ccccc1 (stereo unspecified)	1.8%	?	-0.6%	26.7µM*	-5.2%
